Data: PubChem BioAssay
The source made the active and inactive calls.

Experiments:
[1] = small molecules captured by biotinylated probe aFSTL3 – biochemical, small-molecule microarray, fluorescence 635/667, stem cell growth factor project, primary screen (AID 1064); details: higher = more signal;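 note: measures binding of the biotinylated anti-FSTL3 antibody to printed compounds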
[2] = binders from COS7 lysate, DM2A8 probe, primary screen, torsin A project, cell lysate, small-molecule microarray, fluorescence 635/667 (AID 1065); details: higher = more signal, COS7 lysate expressing mutant human TOR1A
[3] = small molecules captured by biotinylated probe aFGF2 – biochemical, small-molecule microarray, fluorescence 635/667, stem cell growth factor project, primary screen (AID 1067); details: higher = more signal;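 note: measures binding of biotinylated aFGF2 protein to printed compounds on slides; z-score merges feature fluorescence and signal-to-noise across triplicate slides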
[4] = small molecules captured by biotinylated probe aFGF10 – biochemical, small-molecule microarray, fluorescence 635/667, stem cell growth factor project, primary screen (AID 1071); details: higher = more signal;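 note: score merges 667 nm spot intensity and signal to noise from triplicate slides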
[5] = molecular target: Neurogenic locus notch homolog protein 2 (Homo sapiens) (UniProt Q04721); assay: small molecules binding Notch2 protein – biochemical, small-molecule microarray, 635 nm fluorescence, stem cell growth factors, primary screen (AID 1073); details: higher = more signal
[6] = molecular target: Pro-neuregulin-1, membrane-bound isoform (Homo sapiens) (UniProt Q02297); assay: small molecules binding neuregulin-1 protein – biochemical, small-molecule microarray, fluorescence 635/667, psychiatric disease protein project, primary screen (AID 1075); details: NRG1 binding, 635 nm fluorescence, higher = more signal;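 note: score combines 667 nm spot fluorescence with signal to noise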
[7] = system: Neuregulin-1 EGF-like domain; assay: small molecules binding NRG1 EGF domain – biochemical, small-molecule microarray, 635 nm fluorescence, primary screen (AID 1081); details: higher = more signal;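 note: binding of the protein to compounds printed on small-molecule microarray slides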
[8] = FRG1 expression reporter modulators in myotubes – cell-based, C2C12 myotubes, firefly/Renilla luciferase, luminescence, FRG1 inhibition for FSHD, primary screen (AID 1084); details: FRG1 promoter luciferase, higher = more signal, called active from +8 up or from −8 down
[9] = small molecules captured by biotinylated probe aFST – biochemical, small-molecule microarray, fluorescence 635/667, stem cell growth factor project, primary screen (AID 1086); details: higher = more signal;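 note: score merges 667 nm fluorescence with signal-to-noise of each printed compound spot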
[10] = binders of probe aHhip on microarray, primary screen, stem cell growth factor project, biochemical, small-molecule microarray, fluorescence 635/667 (AID 1087); details: higher = more signal;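 note: score merges spot fluorescence at 667nm with spot signal to noise ratio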
[11] = system: PRMT1 (protein arginine N-methyltransferase 1); assay: small molecules binding arginine methyltransferase PRMT1 – biochemical, small-molecule microarray, 635 nm fluorescence, primary screen (AID 1088); details: higher = more signal;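 note: binding of Prmt1 protein to compounds spotted on small-molecule microarray slides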
[12] = growth effects on S. cerevisiae YJM789 – YJM789 clinical isolate, OD600, 24 h, basal, primary screen (AID 1089); details: higher = more signal, called active from +8 up or from −8 down;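 note: growth of clinical yeast isolate S. cerevisiae YJM 789 seeded 1000 cells per well; test concentration not given here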
[13] = S. pombe growth modifiers, basal conditions – strain 972, OD600, 24 h, no modulator, primary screen (AID 1090);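 note: basal condition with compound alone and no growth modifier present; test concentration not given here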; details: S. pombe 972 growth, higher = more signal, called active from +8 up or from −8 down
[14] = budding yeast growth modifiers under rapamycin – strain BY4716, OD600, 96 h, primary screen (AID 1091); note: test concentration not given here; details: S. cerevisiae BY4716 + rapamycin, higher = more signal, called active from +8 up or from −8 down
[15] = molecular target: Torsin-1A-interacting protein 2 (Homo sapiens) (UniProt Q8NFQ8); assay: small molecules binding lysate-expressed LULL1 – cell lysate, human LULL1 lysate, 635/667 nm fluorescence, primary screen (AID 1092); details: small-molecule microarray, hLULL1 lysate binding, 635 nm fluorescence; higher = more signal;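 note: probe is lysate of COS7 cells overexpressing human LULL1; score merges per-feature 667 nm fluorescence with signal-to-noise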
[16] = optical density change of DRC41 E. coli – strain DRC41, OD650, 24 h, E. coli filamentation project, primary screen (AID 1093);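 note: MC1000 strain lacking acrAB efflux and sulA so SOS filamentation is blocked; test concentration not given here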; details: E. coli DRC41 growth, higher = more signal, called active from +8 up or from −8 down
[17] = probe aLefty2 binding to arrayed compounds – biochemical, biotinylated probe, 635/667 nm fluorescence, primary screen (AID 1094); details: small-molecule microarray, higher = more signal;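 note: score merges spot fluorescence near 667 nm with spot signal-to-noise ratio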
[18] = system: Noggin (protein binding on small-molecule microarray); assay: small molecules binding Noggin protein – biochemical, 635/667 nm fluorescence, primary screen (AID 1095); details: 635 nm fluorescence, higher = more signal;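 note: score merges 667 nm feature fluorescence with signal to noise over triplicate slides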
[19] = molecular target: Neurogenic locus notch homolog protein 3 (Homo sapiens) (UniProt Q9UM47); assay: small molecules binding NOTCH3 protein – biochemical, 635/667 nm fluorescence, primary screen (AID 1096); details: small-molecule microarray, 635 nm fluorescence, higher = more signal
[20] = probe aEGFR binding to arrayed compounds – biochemical, biotinylated probe, 635/667 nm fluorescence, primary screen (AID 1097); details: small-molecule microarray, higher = more signal;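 note: probe is a biotinylated anti-EGFR antibody binding compounds printed on slides; score combines fluorescence near 667 nm and signal to noise of each spot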

Neurogenic locus notch homolog protein 2 (Homo sapiens), sequence (Q04721 whole entry, looked up, canonical isoform): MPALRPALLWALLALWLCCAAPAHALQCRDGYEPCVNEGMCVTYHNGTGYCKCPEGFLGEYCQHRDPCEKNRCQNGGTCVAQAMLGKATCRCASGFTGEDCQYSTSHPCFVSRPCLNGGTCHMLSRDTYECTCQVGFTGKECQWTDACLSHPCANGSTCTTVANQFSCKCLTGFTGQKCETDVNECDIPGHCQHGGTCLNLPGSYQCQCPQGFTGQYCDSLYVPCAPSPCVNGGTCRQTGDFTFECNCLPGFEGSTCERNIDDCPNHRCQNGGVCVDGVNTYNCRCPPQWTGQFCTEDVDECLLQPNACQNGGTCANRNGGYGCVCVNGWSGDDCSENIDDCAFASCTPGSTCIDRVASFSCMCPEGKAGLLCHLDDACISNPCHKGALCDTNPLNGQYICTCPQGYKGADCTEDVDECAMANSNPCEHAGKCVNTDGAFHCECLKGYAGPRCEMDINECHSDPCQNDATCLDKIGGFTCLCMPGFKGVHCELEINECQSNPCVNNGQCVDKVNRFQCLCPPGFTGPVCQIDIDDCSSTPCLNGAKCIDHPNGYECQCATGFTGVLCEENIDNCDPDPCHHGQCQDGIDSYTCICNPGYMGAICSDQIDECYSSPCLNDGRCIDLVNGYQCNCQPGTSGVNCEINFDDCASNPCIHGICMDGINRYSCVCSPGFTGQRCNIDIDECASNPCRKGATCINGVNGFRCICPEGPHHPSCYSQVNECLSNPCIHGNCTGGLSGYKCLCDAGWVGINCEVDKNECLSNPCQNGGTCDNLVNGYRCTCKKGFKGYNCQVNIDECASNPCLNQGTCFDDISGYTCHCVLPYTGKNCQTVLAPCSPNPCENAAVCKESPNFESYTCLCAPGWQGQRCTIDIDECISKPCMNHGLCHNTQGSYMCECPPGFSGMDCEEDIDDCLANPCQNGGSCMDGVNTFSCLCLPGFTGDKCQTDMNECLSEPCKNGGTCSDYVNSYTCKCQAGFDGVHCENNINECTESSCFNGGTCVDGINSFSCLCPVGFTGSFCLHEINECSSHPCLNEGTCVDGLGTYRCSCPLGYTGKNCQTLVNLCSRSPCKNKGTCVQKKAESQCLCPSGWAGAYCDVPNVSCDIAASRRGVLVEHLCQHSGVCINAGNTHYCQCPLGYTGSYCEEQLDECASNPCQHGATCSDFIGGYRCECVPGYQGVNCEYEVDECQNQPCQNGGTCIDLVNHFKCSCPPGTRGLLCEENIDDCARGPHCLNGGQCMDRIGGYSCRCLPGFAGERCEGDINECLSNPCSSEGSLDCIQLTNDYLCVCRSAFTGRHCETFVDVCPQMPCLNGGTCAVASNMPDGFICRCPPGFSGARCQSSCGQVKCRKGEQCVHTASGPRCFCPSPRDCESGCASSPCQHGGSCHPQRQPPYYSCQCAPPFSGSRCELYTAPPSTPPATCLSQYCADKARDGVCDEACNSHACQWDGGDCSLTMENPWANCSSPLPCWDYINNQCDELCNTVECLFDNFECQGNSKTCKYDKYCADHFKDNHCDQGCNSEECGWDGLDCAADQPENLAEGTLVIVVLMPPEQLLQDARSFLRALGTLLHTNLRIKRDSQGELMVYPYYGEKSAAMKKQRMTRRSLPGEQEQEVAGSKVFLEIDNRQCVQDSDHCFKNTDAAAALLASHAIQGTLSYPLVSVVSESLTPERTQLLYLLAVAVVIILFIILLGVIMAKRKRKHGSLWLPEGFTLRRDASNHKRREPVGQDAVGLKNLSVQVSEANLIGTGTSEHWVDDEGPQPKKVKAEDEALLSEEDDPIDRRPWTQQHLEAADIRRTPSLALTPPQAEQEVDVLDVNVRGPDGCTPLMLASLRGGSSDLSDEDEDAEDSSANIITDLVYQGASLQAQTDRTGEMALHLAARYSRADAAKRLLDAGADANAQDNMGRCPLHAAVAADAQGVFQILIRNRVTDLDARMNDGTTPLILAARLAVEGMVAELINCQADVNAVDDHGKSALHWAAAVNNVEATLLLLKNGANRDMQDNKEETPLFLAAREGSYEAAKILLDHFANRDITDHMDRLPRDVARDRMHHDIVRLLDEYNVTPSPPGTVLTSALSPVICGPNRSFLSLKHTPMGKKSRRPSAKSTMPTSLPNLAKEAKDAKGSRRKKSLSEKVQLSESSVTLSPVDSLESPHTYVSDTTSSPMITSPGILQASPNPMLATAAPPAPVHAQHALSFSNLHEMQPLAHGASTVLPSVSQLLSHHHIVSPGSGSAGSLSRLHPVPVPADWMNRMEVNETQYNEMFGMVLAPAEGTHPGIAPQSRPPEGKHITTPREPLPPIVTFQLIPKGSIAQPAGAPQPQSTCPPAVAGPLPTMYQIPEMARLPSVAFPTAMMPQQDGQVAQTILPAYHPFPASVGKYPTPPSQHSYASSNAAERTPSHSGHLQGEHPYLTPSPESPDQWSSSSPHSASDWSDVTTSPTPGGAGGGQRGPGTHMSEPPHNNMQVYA
Pro-neuregulin-1, membrane-bound isoform (Homo sapiens), sequence (Q02297 whole entry, looked up, the tested form may be a part, canonical isoform): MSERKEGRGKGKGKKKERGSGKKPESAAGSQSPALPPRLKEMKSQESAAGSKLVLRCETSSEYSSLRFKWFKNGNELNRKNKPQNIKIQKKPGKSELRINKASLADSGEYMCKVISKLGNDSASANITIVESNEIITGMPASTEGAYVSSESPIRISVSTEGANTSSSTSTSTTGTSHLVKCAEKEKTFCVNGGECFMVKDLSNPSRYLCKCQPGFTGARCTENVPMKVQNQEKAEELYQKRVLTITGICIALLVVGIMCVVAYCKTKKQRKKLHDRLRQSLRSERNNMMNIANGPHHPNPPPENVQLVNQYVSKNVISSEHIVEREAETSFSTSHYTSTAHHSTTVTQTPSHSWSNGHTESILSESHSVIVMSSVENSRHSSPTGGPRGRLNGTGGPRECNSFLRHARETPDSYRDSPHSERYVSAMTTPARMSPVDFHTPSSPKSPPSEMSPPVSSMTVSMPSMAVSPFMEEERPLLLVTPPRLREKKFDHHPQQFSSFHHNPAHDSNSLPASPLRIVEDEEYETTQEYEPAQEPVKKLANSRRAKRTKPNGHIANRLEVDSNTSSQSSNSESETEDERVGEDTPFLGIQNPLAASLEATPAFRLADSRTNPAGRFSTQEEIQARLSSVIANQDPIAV
Torsin-1A-interacting protein 2 (Homo sapiens), sequence (Q8NFQ8 whole entry, looked up): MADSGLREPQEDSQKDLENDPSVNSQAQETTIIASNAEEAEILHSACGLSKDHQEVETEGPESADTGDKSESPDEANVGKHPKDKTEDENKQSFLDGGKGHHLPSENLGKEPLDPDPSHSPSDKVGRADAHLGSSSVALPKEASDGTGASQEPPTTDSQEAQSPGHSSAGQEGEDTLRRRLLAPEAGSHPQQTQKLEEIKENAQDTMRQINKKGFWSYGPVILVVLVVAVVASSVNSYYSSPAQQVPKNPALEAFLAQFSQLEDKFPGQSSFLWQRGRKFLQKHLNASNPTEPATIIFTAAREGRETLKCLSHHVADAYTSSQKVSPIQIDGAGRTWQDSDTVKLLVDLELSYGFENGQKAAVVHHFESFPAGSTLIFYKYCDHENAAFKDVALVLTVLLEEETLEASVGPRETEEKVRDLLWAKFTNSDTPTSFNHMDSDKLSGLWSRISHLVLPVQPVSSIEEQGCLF

Compound	composite z-score [1]	composite z-score [2]	composite z-score [3]	composite z-score [4]	composite z-score [5]	composite z-score [6]	composite z-score [7]	z-score [8]	composite z-score [9]	composite z-score [10]	composite z-score [11]	z-score [12]	z-score [13]	z-score [14]	composite z-score [15]	z-score [16]	composite z-score [17]	composite z-score [18]	composite z-score [19]	composite z-score [20]
CCOC(=O)C[C@H]1[C@H](OC(=O)Cc2ccc3c(c2)OCO3)[C@@H](NC(=O)Cc2ccc(OC)cc2)c2cc(OCCCO)ccc2N1C(=O)Cc1ccc(OC)cc1	-0.199	0.225	-0.128	0.209	0.121	0.007	0.501	-3.1 (inactive)	0.255	0.132	0.433	-0.449 (inactive)	0.531 (inactive)	-0.495 (inactive)	1.3	0.503 (inactive)	-0.0616	-0.102	0.194	-0.157
CC(C)OC(=O)CC(=O)CC(O)c1cccc([N+](=O)[O-])c1 (stereo not given)	0.62	1.22	-0.0028	0.376	0.546	0.334	0.947	-1 (inactive)	0.815	-0.305	1.09	-4.2 (inactive)	-1.84 (inactive)	-2.74 (inactive)	1.64	0.305 (inactive)	-0.186	-0.164	0.83	-0.0215
C=C(C)[C@@H]1CC=C(C(O)C2C=CC3C(=O)N(C)C(=O)C3N2Nc2ccc([N+](=O)[O-])cc2[N+](=O)[O-])CC1 (stereo not given in full)	0.661	0.294	-0.144	0.431	1.68	1.74	1.36	0.404 (inactive)	1.46	-0.0003	1.32	0.513 (inactive)	1.79 (inactive)	0.966 (inactive)	3.52	-0.476 (inactive)	0.519	0.263	1.07	0.358
CC(C)=CCCC(C)=CC(O)C1C=CC2C(=O)NC(=O)C2N1Nc1ccccn1 (stereo not given)	-0.631	1.6	0.059	1.16	1.57	0.966	1.23	-0.385 (inactive)	1.21	-0.109	1.56	-1.17 (inactive)	0.504 (inactive)	-0.952 (inactive)	1.8	-0.978 (inactive)	0.212	1.36	1.11	0.186
Cc1ccc(S[C@]2(C(=O)NC3CC3)CC(=O)N(C(C)C)[C@@H]2c2ccc(CO)cc2I)cc1	-0.113	0.38	-0.0234	0.0084	-0.372	1.89	1.07	-0.0443 (inactive)	0.933	-0.318	1.27	-0.812 (inactive)	-2.43 (inactive)	-0.2 (inactive)	2.83	-1.34 (inactive)	-0.0865	-0.294	0.624	-0.196
CN1C(=O)C2C(C1=O)C1C=C(c3ccc(CO)cc3)C2C(C2CC2)N1C (stereo not given)	-0.23	0.388	-0.0932	0.0656	-0.337	1.16	0.811	0.0916 (inactive)	-0.176	0.0749	-0.346	0.724 (inactive)	-1.36 (inactive)	2.59 (inactive)	0.956	0.689 (inactive)	-0.209	0.102	-0.414	-0.229
C=CCC(OC(C)=O)[C@@H]1[C@@H](N(Cc2ccc(-c3ccccc3)cc2)C(=O)c2cccc3ccccc23)c2cc(OCCCO)ccc2N1C(=O)Cc1ccc(OC)cc1 (stereo not given in full)	0.0714	-0.205	-0.108	-0.234	-0.559	-0.229	-0.757	-0.72 (inactive)	0.165	3.52	-0.159	-0.774 (inactive)	0.0643 (inactive)	-0.631 (inactive)	-0.203	-1.09 (inactive)	0.0748	0.417	-0.477	0.122
CN(C)c1ccc(C(O)C2C=CC3C(=O)N(Cc4ccccc4)C(=O)C3N2n2cnnc2)cc1 (stereo not given)	0.0652	0.0666	-0.0303	0.0521	0.0282	-0.161	-0.103	-1.18 (inactive)	0.198	0.244	-0.765	-1.24 (inactive)	0.396 (inactive)	-0.528 (inactive)	0.0442	0.372 (inactive)	0.123	0.359	-0.139	-0.0649
COC(=O)[C@@]1(Cc2ccccc2)[C@H]2c3cc(C(=O)N(C)C)n(CCSC(=N)N)c3C[C@H]2CN1C(=O)c1ccccc1	-0.0908	-0.512	0.243	-0.248	-0.175	1.28	1.04	0.453 (inactive)	0.319	0.0401	0.265	0.485 (inactive)	1.12 (inactive)	0.102 (inactive)	2.05	-0.0906 (inactive)	0.169	-0.699	-0.0995	-0.112
C[C@@H]1ON(c2ccccc2)[C@H](c2ccccc2)[C@H]1C(=O)O	-0.0301	0.112	-0.085	0.364	0.0812	-0.515	-0.198	-0.313 (inactive)	-0.0817	0.289	0.461	-0.452 (inactive)	0.252 (inactive)	-0.408 (inactive)	-0.0551	-0.108 (inactive)	-0.196	0.175	0.102	0.203
COc1cc(C(O)C2C=CC3C(=O)N(c4ccccc4)C(=O)C3N2Nc2ccccc2F)cc(OC)c1OC (stereo not given)	-0.0643	0.155	0.0253	0.935	1.64	1.93	1.29	1.26 (inactive)	0.612	0.252	1.54	0.785 (inactive)	0.578 (inactive)	1.32 (inactive)	3.58	-0.629 (inactive)	0.122	0.334	1.09	-0.027
